{"source": "PubChem BioAssay (NCATS)", "note": "Results filed as inconclusive are left out. The source made the active and inactive calls. The call rests on the fitted dose curve; in most records, active means well fitted curve in the direction sought with a large enough effect; inconclusive means small, poorly fitted or top-dose-only effect, or another doubt; inactive means no such curve, though single readings can be large; an effect the other way counts as inactive or inconclusive.", "data": [{"assay": "qHTS for Inhibitors of Plasmodium falciparum (HB3) proliferation (AID 504318); further: nearly all actives have a fitted effect of over 60% in size; further: potency means the concentration at half of the fitted maximal effect;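 on activity change, negative = inhibition: 0% = DMSO vehicle and -100% = artemisinin control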", "conditions": "P. falciparum HB3 in erythrocytes, SYBR Green DNA, 72 h; series mostly up to 7.21 µM; activity change, negative = inhibition: at the top concentration", "outline": "(§1)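 Erythrocytes infected with P. falciparum line (0.3% parasitemia, 2.5% hematocrit final) incubated with compounds 72 h at 37 °C, 5% CO2; SYBR Green lysis buffer added, fluorescence read next day. Normalized to 0.29 uM artemisinin and DMSO.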", "values": [{"smiles": "CCCCC1=CC2=C(c3ccco3)C(=O)C(C)(OC(=O)c3ccc(OC)cc3)C(=O)C2=CN1C1CCCC1", "note": "(stereo unspecified)", "activity change, negative = inhibition": "1.55% (inactive)"}, {"smiles": "COC(=O)CCC(=O)OC1(C)C(=O)C=C2C=C(C3CC3)N(C(CO)CO)C=C2C1=O", "note": "(stereo unspecified)", "activity change, negative = inhibition": "-3.57% (inactive)"}, {"smiles": "CCOC(=O)N1C2=NC(C(=O)OC)=C(C(=O)OC)[C@@H]3N(C)c4ccc(OC)cc4[C@]23C[C@H]1C(=O)OC", "activity change, negative = inhibition": "-4.52% (inactive)"}, {"smiles": "COC(=O)C1=C(C(=O)OC)[C@@H]2N(C)c3ccccc3[C@@]23C[C@@H](CO)N(C(=O)c2cc(C)oc2C)C3=N1", "activity change, negative = inhibition": "-8.51% (inactive)"}, {"smiles": "CCCCC1=CC2=CC(=O)C(C)(OC(=O)CC)C(=O)C2=CN1CCc1c[nH]c2ccccc12", "note": "(stereo unspecified)", "activity change, negative = inhibition": "3.68% (inactive)"}, {"smiles": "COC(=O)N1C(C)=Cc2ccccc2C1C/C(C)=C/C(C)=O", "note": "(stereo unspecified)", "activity change, negative = inhibition": "-3.16% (inactive)"}, {"smiles": "COC/C=C/C1=CC2=CC(=O)C(C)(OC(=O)c3cnc4ccccc4n3)C(=O)C2=CN1Cc1ccco1", "note": "(stereo unspecified)", "activity change, negative = inhibition": "-10.8% (inactive)"}, {"smiles": "CCCCC1=CC2=C(c3ccco3)C(=O)C(C)(OC(=O)c3ccc(OC)cc3)C(=O)C2=CN1CCc1c[nH]c2ccccc12", "note": "(stereo unspecified)", "activity change, negative = inhibition": "0.584% (inactive)"}, {"smiles": "CCCCC1=CC2=CC(=O)C(C)(OC(=O)CC)C(=O)C2=CN1CCc1ccccn1", "note": "(stereo unspecified)", "activity change, negative = inhibition": "3.34% (inactive)"}, {"smiles": "CC#CCN1c2ccccc2[C@]23C[C@@H](C(=O)OC)N(C(=O)c4cccs4)C2=NC(C(=O)OC)=C(C(=O)OC)[C@H]13", "activity change, negative = inhibition": "0.61% (inactive)"}, {"smiles": "CCN1C(=O)N[C@@H](c2cccs2)C(C(=O)OC)=C1C", "activity change, negative = inhibition": "4.48% (inactive)"}, {"smiles": "CCCCC1=CC2=CC(=O)C(C)(OC(=O)CC)C(=O)C2=CN1CCOC", "note": "(stereo unspecified)", "activity change, negative = inhibition": "1.46% (inactive)"}, {"smiles": "CCCCCCC(=O)Cc1cc(OC)c(OC)cc1C=C(C(=O)OCC)C(=O)OCC", "activity change, negative = inhibition": "10% (inactive)"}, {"smiles": "COC(=O)CCCC1=CC2=CC(=O)C(C)(OC(=O)c3cccs3)C(=O)C2=CN1Cc1ccccc1", "note": "(stereo unspecified)", "activity change, negative = inhibition": "-4.66% (inactive)"}, {"smiles": "CCCCc1nc2c(c3c1C[C@H](C)OC3)CN(C(=O)Nc1cccc(C#N)c1)CC2", "activity change, negative = inhibition": "-9.34% (inactive)"}, {"smiles": "COC(=O)[C@H]1[C@@H](C)N(Cc2ccccc2)C(=O)N[C@H]1c1cccc(C(F)(F)F)c1", "activity change, negative = inhibition": "-6.62% (inactive)"}, {"smiles": "COC/C=C/C1=CC2=CC(=O)C(C)(OC(=O)c3cnc4ccccc4n3)C(=O)C2=CN1C1CCCC1", "note": "(stereo unspecified)", "activity change, negative = inhibition": "-5.4% (inactive)"}, {"smiles": "Cc1ccc(S(=O)(=O)N2CCc3nc(-c4ccccc4)c4c(c3C2)CO[C@@H](C)C4)cc1", "activity change, negative = inhibition": "-7.57% (inactive)"}, {"smiles": "CCCCC1=CC2=CC(=O)C(C)(OC(=O)CC)C(=O)C2=CN1CCCCO", "note": "(stereo unspecified)", "activity change, negative = inhibition": "-9.39% (inactive)"}, {"smiles": "COc1ccc(-c2nc3c(c4c2C[C@H](c2ccccc2)OC4)CN(S(=O)(=O)c2c(C)noc2C)CC3)c(C)c1", "Potency": "2130 nM (active)"}, {"smiles": "COC(=O)C1=C(C(=O)OC)[C@@H]2Nc3ccccc3[C@@]23C[C@@H](C(=O)OC)N=C3N1", "activity change, negative = inhibition": "-2.42% (inactive)"}, {"smiles": "CCN1C(=O)N[C@@H](c2cccc(F)c2)C(C(C)=O)=C1C", "activity change, negative = inhibition": "3.06% (inactive)"}, {"smiles": "COC(=O)[C@]1(C)C=C[C@@H](C)[C@H](c2ccccc2Br)N1C(=O)C(F)(F)F", "activity change, negative = inhibition": "-6.21% (inactive)"}, {"smiles": "CCOC(=O)CN1C(=O)N[C@@H](c2cccc(C(F)(F)F)c2)[C@@H](C(=O)OC)[C@H]1C", "activity change, negative = inhibition": "-10.3% (inactive)"}, {"smiles": "CCCCS(=O)(=O)N1CCc2nc(COc3ccccc3)c3c(c2C1)CO[C@@H](C)C3", "activity change, negative = inhibition": "-7.2% (inactive)"}, {"smiles": "COC(=O)CCC(=O)OC1(C)C(=O)C=C2C=C(C3CC3)N(C3CCCCC3)C=C2C1=O", "note": "(stereo unspecified)", "activity change, negative = inhibition": "-4.11% (inactive)"}, {"smiles": "COCCN1C=C2C(=O)C(C)(OC(=O)CCc3ccccc3)C(=O)C=C2C=C1c1ccc(C#N)cc1", "note": "(stereo unspecified)", "activity change, negative = inhibition": "-10.6% (inactive)"}, {"smiles": "CCN1C(=O)N(C)[C@@H](c2ccccc2)C(C(C)=O)=C1C", "activity change, negative = inhibition": "-9.55% (inactive)"}, {"smiles": "CC1(OC(=O)CCc2ccccc2)C(=O)C=C2C=C(c3ccc(C#N)cc3)N(c3ccccc3)C=C2C1=O", "note": "(stereo unspecified)", "activity change, negative = inhibition": "-2.09% (inactive)"}, {"smiles": "COC(=O)[C@H]1[C@H](CCc2ccccc2)NC(=O)N(Cc2ccccc2)[C@@H]1C", "activity change, negative = inhibition": "-7.09% (inactive)"}]}, {"assay": "qHTS for Inhibitors of Plasmodium falciparum (CP250) proliferation (AID 504320)", "conditions": "P. falciparum CP250 in erythrocytes, SYBR Green DNA, 72 h; series mostly up to 6.7 µM; activity change, negative = inhibition: at the top concentration", "outline": "as §1", "values": [{"smiles": "CCCCC1=CC2=C(c3ccco3)C(=O)C(C)(OC(=O)c3ccc(OC)cc3)C(=O)C2=CN1C1CCCC1", "note": "(stereo unspecified)", "activity change, negative = inhibition": "5.04% (inactive)"}, {"smiles": "COC(=O)CCC(=O)OC1(C)C(=O)C=C2C=C(C3CC3)N(C(CO)CO)C=C2C1=O", "note": "(stereo unspecified)", "activity change, negative = inhibition": "0.485% (inactive)"}, {"smiles": "CCOC(=O)N1C2=NC(C(=O)OC)=C(C(=O)OC)[C@@H]3N(C)c4ccc(OC)cc4[C@]23C[C@H]1C(=O)OC", "activity change, negative = inhibition": "4.98% (inactive)"}, {"smiles": "CC1(OC(=O)C2CCCC2)C(=O)C=C2C=C(c3ccsc3)N(CCc3c[nH]c4ccccc34)C=C2C1=O", "note": "(stereo unspecified)", "activity change, negative = inhibition": "0.784% (inactive)"}, {"smiles": "COC(=O)C1=C(C)N(Cc2ccco2)C(=O)N[C@@H]1c1ccc(Br)cc1", "activity change, negative = inhibition": "0.122% (inactive)"}, {"smiles": "COC(=O)C1=C(C(=O)OC)[C@@H]2N(C)c3ccccc3[C@@]23C[C@@H](CO)N(C(=O)c2cc(C)oc2C)C3=N1", "activity change, negative = inhibition": "-1.32% (inactive)"}, {"smiles": "CCCCC1=CC2=CC(=O)C(C)(OC(=O)CC)C(=O)C2=CN1CCc1c[nH]c2ccccc12", "note": "(stereo unspecified)", "activity change, negative = inhibition": "-0.824% (inactive)"}, {"smiles": "COC(=O)N1C(C)=Cc2ccccc2C1C/C(C)=C/C(C)=O", "note": "(stereo unspecified)", "activity change, negative = inhibition": "-0.586% (inactive)"}, {"smiles": "COC/C=C/C1=CC2=CC(=O)C(C)(OC(=O)c3cnc4ccccc4n3)C(=O)C2=CN1Cc1ccco1", "note": "(stereo unspecified)", "activity change, negative = inhibition": "-0.49% (inactive)"}, {"smiles": "CCCCC1=CC2=C(c3ccco3)C(=O)C(C)(OC(=O)c3ccc(OC)cc3)C(=O)C2=CN1CCc1c[nH]c2ccccc12", "note": "(stereo unspecified)", "activity change, negative = inhibition": "5.35% (inactive)"}, {"smiles": "CCN1C(=O)N[C@@H](c2cccc(C(F)(F)F)c2)C(C(=O)OC)=C1C", "activity change, negative = inhibition": "-1.17% (inactive)"}, {"smiles": "CCCCC1=CC2=CC(=O)C(C)(OC(=O)CC)C(=O)C2=CN1CCc1ccccn1", "note": "(stereo unspecified)", "activity change, negative = inhibition": "4.3% (inactive)"}, {"smiles": "CC#CCN1c2ccccc2[C@]23C[C@@H](C(=O)OC)N(C(=O)c4cccs4)C2=NC(C(=O)OC)=C(C(=O)OC)[C@H]13", "activity change, negative = inhibition": "5.65% (inactive)"}, {"smiles": "CCN1C(=O)N[C@@H](c2cccs2)C(C(=O)OC)=C1C", "activity change, negative = inhibition": "4.44% (inactive)"}, {"smiles": "CCCCC1=CC2=CC(=O)C(C)(OC(=O)CC)C(=O)C2=CN1CCOC", "note": "(stereo unspecified)", "activity change, negative = inhibition": "4.29% (inactive)"}, {"smiles": "C=CCN1C=C2C(=O)C(C)(OC(=O)CC)C(=O)C=C2C=C1CCCC", "note": "(stereo unspecified)", "activity change, negative = inhibition": "0.157% (inactive)"}, {"smiles": "COC(=O)CCC(=O)OC1(C)C(=O)C2=CN(C3CCCC3)C(c3ccc(OC)cc3)=CC2=C(Br)C1=O", "note": "(stereo unspecified)", "activity change, negative = inhibition": "-2.18% (inactive)"}, {"smiles": "CCCCCCC(=O)Cc1cc(OC)c(OC)cc1C=C(C(=O)OCC)C(=O)OCC", "activity change, negative = inhibition": "0.969% (inactive)"}, {"smiles": "CCCCC1=CC2=CC(=O)C(C)(OC(=O)CC)C(=O)C2=CN1CCc1ccc(Br)cc1", "note": "(stereo unspecified)", "activity change, negative = inhibition": "0.231% (inactive)"}, {"smiles": "CC1(OC(=O)C2CCCC2)C(=O)C=C2C=C(c3ccsc3)N(c3ccccc3)C=C2C1=O", "note": "(stereo unspecified)", "activity change, negative = inhibition": "1.74% (inactive)"}, {"smiles": "COC(=O)CCCC1=CC2=CC(=O)C(C)(OC(=O)c3cccs3)C(=O)C2=CN1Cc1ccccc1", "note": "(stereo unspecified)", "activity change, negative = inhibition": "5.75% (inactive)"}, {"smiles": "COC(=O)[C@H]1[C@@H](C)N(Cc2ccccc2)C(=O)N[C@H]1c1cccc(C(F)(F)F)c1", "activity change, negative = inhibition": "0.354% (inactive)"}, {"smiles": "COC/C=C/C1=CC2=CC(=O)C(C)(OC(=O)c3cnc4ccccc4n3)C(=O)C2=CN1C1CCCC1", "note": "(stereo unspecified)", "activity change, negative = inhibition": "3.71% (inactive)"}, {"smiles": "CCCCC1=CC2=CC(=O)C(C)(OC(=O)CC)C(=O)C2=CN1CCCCO", "note": "(stereo unspecified)", "activity change, negative = inhibition": "3.96% (inactive)"}, {"smiles": "COC(=O)C1=C(C(=O)OC)[C@@H]2Nc3ccccc3[C@@]23C[C@@H](C(=O)OC)N(S(=O)(=O)c2c(C)noc2C)C3=N1", "activity change, negative = inhibition": "0.241% (inactive)"}, {"smiles": "COC(=O)C1=C(C(=O)OC)[C@@H]2Nc3ccccc3[C@@]23C[C@@H](C(=O)OC)N=C3N1", "Potency": "inactive"}, {"smiles": "CCN1C(=O)N[C@@H](c2cccc(F)c2)C(C(C)=O)=C1C", "activity change, negative = inhibition": "0.0952% (inactive)"}, {"smiles": "COC(=O)[C@]1(C)C=C[C@@H](C)[C@H](c2ccccc2Br)N1C(=O)C(F)(F)F", "activity change, negative = inhibition": "-0.239% (inactive)"}, {"smiles": "CCOC(=O)CN1C(=O)N[C@@H](c2cccc(C(F)(F)F)c2)[C@@H](C(=O)OC)[C@H]1C", "activity change, negative = inhibition": "2.74% (inactive)"}, {"smiles": "CCCCS(=O)(=O)N1CCc2nc(COc3ccccc3)c3c(c2C1)CO[C@@H](C)C3", "activity change, negative = inhibition": "-3.06% (inactive)"}, {"smiles": "COC(=O)CCC(=O)OC1(C)C(=O)C=C2C=C(C3CC3)N(C3CCCCC3)C=C2C1=O", "note": "(stereo unspecified)", "activity change, negative = inhibition": "1.38% (inactive)"}, {"smiles": "COCCN1C=C2C(=O)C(C)(OC(=O)CCc3ccccc3)C(=O)C=C2C=C1c1ccc(C#N)cc1", "note": "(stereo unspecified)", "activity change, negative = inhibition": "-1.93% (inactive)"}, {"smiles": "CCN1C(=O)N(C)[C@@H](c2ccccc2)C(C(C)=O)=C1C", "activity change, negative = inhibition": "8.47% (inactive)"}, {"smiles": "CC1(OC(=O)CCc2ccccc2)C(=O)C=C2C=C(c3ccc(C#N)cc3)N(c3ccccc3)C=C2C1=O", "note": "(stereo unspecified)", "activity change, negative = inhibition": "6.71% (inactive)"}, {"smiles": "COC(=O)N1C(/C=C/C=C/c2ccc(OC)cc2)=Cc2ccccc2C1CC(C)=O", "note": "(stereo unspecified)", "activity change, negative = inhibition": "-14.8% (inactive)"}, {"smiles": "COC(=O)[C@H]1[C@H](CCc2ccccc2)NC(=O)N(Cc2ccccc2)[C@@H]1C", "activity change, negative = inhibition": "-1.88% (inactive)"}]}]}
